# Screens from PubChem BioAssay.
# Shown are actives, neighbours in structure and some others; about 7.5% of the full set was active somewhere.
# ELG1 DNA repair = qHTS screen for small molecules that inhibit ELG1-dependent DNA repair in human embryonic kidney (HEK293T) cells expressing luciferase-tagged ELG1. Potency, µM (titrated, usually from 46.1 µM), actives largely listed as inhibitors. HEK293T ELG1-luciferase reporter, luminescence, 16 h; DNA damage induced by 5-fluorouridine. 330,000 compounds, 2.3% hits; also: nearly all actives have a fitted effect of over 55% in size
#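 Overnight (16 hr) co-exposure of 2,000 cells/well to 5-fluorouridine and compound at 37 °C preceded detection. Luciferase was quantified via ONE-Glo luminescence; loss of signal denotes inhibition.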
# VP16 counter = VP16 counterscreen qHTS for inhibitors of ROR gamma transcriptional activity | Potency, µM (series often up to 53.6 µM), hits mostly inhibitors | Drosophila S2 Gal4-VP16 UAS-luciferase, luminescence, 20 h | 310,000 compounds, 3.5% hits | AID 2546, 2010;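 also: Gal4-VP16 expression switched on by copper sulfate through the metallothionein promoter; nearly all actives have a fitted effect of over 50% in size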
# TSHR antagonist = Antagonists of the Thyroid Stimulating Hormone Receptor: HTS campaign | Thyrotropin receptor (Homo sapiens), P16473 | TSHR-expressing cells, TSH-stimulated cAMP HTRF, 2 h; active compounds read low | activity change, negative = inhibition, % at 11.5 µM | 330,000 compounds, 0.2% hits | AID 504810, 2011;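 active = activity change below a set negative limit, meaning inhibition stronger than a set level, cut at about -70% in these data; inconclusive = activity change between two set negative limits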
#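 Cell-based HTRF cAMP assay; TSHR cells + compound, TSH EC80 (4nM final), 2 h, 37 deg C. Lysis with anti-cAMP cryptate and cAMP-d2, 30 min RT, read 665/620 nm.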
# B2AR arrestin = qHTS assay of beta-arrestin-biased ligands of beta2-adrenergic receptor. Beta-2 adrenergic receptor (Homo sapiens), P07550. beta-arrestin recruitment to beta2AR, cell-based reporter. Potency, µM (doses to about 46.1 µM), actives largely listed as activators. 330,000 compounds, 0.02% hits. AID 492947, 2010; also: nearly all actives have a fitted effect of over 65% in size
# RORg inh = qHTS for inhibitors of ROR gamma transcriptional activity; Potency, µM (doses to about 53.6 µM), actives largely listed as inhibitors; 310,000 compounds, 5.4% hits; Drosophila S2 Gal4-RORgamma UAS-luciferase reporter, 20 h; Nuclear receptor ROR-gamma (Mus musculus), P51450; also: nearly all actives have a fitted effect of over 60% in size
# Target sequence (P51450 whole entry, looked up, the tested form may be a part): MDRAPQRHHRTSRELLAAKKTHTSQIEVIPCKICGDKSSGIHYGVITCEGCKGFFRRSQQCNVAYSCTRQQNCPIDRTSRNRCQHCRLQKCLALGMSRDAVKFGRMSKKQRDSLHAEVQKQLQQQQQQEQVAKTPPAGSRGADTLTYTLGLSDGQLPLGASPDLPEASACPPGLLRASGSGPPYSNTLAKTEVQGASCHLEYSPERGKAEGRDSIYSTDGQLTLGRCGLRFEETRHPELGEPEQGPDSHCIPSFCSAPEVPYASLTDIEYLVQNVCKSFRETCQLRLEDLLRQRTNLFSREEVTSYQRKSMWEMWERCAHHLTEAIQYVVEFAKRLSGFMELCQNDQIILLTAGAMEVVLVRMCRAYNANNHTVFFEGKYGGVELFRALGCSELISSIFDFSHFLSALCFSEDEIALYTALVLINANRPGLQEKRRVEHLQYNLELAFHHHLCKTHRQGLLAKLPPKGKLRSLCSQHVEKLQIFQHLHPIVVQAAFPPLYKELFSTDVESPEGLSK
#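 Read-out: Photinus luciferase luminescence; inhibitors lower reporter signal. Insect Schneider cells with Gal4-ROR gamma fusion under metallothionein promoter, UAS reporter; 700 uM final copper sulfate induction, 20 hr, ambient temperature.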
# Numbers stand for hits; 0 = inactive; ? = inconclusive; - = not tested or not shown; [ ] = remark or other dose. Unless noted, calls follow the shape of the dose curve; as a rule, active = well fitted curve in the direction sought with a large enough effect; inconclusive = small, poorly fitted or top-dose-only effect, or another doubt; inactive = no such curve, though single readings can be large; an effect the other way counts as inactive or inconclusive.
SMILES,ELG1 DNA repair,VP16 counter,TSHR antagonist,B2AR arrestin,RORg inh
COc1ccc(COC(=O)N/N=C2/C[C@@H](O)[C@@H](O)[C@@H]3[C@H]4C(=O)N(c5ccc(F)cc5F)C(=O)[C@@H]4CC[C@@H]23)cc1,-,0[10 µM],-,-,0[10 µM]
Cc1nc2ccccc2n1CC(=O)NC(C)C1CC2CCC1C2 (centres undefined),5.2µM,?,0,0,?
COc1cc2c(cc1OC)C(c1ccccc1Cl)N(C)CC2 (centres undefined),0,0,0,0,0
COc1cc(SC)ccc1C(=O)Nc1nccs1,?,?,0,0,7.94µM
N#CC1=C2N=C(N)c3c(sc4c3CCCCC4)N2C2=C(C(=O)CCC2)C1c1ccccc1 (centres undefined),0,?,0,0,11.2µM
Cc1cc(N2C(=O)C=CC2=O)c([N+](=O)[O-])cc1C,?,4.47µM,0,0,7.08µM
O=C(NCc1ccccc1)c1cc2ccc(O)cc2oc1=O,?,7.1µM,0,0,2.2µM
COC(=O)N1CCC2(CC1)CCN(c1ccncc1)CC2,-,0,-,-,0
NNC(=S)Nc1ccc(C(F)(F)F)cc1Cl,0,?,0,0,11µM
COc1ccc(C(=O)c2ccc(OC)c(N)c2)cc1N,?,0,0,0,1.41µM
O=C(NC(=S)NNC(=O)c1cccs1)c1ccco1,0,?,0,0,2.82µM
COc1ccc(CCNCc2csc3nc4ccccc4n23)cc1OC,0,6.31µM,0,0,0
Cc1ccc(/C=C/c2nc3ccccc3c(=O)[nH]2)cc1,?,?,0,0,2.51µM
Cc1ccc(NCC(=O)NNC2=NCCC2)c(C)c1,0,11µM,0,0,8.9µM
O=C(NNC1=NCCC1)c1ccc(Br)cc1,0,6.3µM,0,0,5.6µM
COc1ccc(Nc2nc3nonc3nc2N2CCCCC2)cc1,20.6µM,0,0,0,?
COc1ccc(OC)c(N=C2C(=O)Nc3ccccc32)c1,0,0,0,0,?
Cc1cccc(-n2c(CCn3nc(C)c([N+](=O)[O-])c3C)n[nH]c2=S)c1,0,0,0,0,12.6µM
CC/C(=N\NC(=S)Nc1cccc(C)c1)c1ccccc1,0,?,0,0,?
COCCCNc1ccc([N+](=O)[O-])cc1C(=O)Nc1cccc(C)n1,?,0,0,0,0
CC(=O)Nc1ccc(NS(=O)(=O)c2ccc(-c3cnc(C4CC4)o3)cc2)cc1,0,0,0,0,0
CC1CC(C)(C)NC(=S)N1CCC(=O)N1CCN(c2ccccc2)CC1 (centres undefined),0,?,0,0,7.9µM
Cc1nn(-c2ccccc2)c(N)c1N=Nc1ccccc1,?,0,0,0,0
CC1=CC(=O)C(C(C)C)=C/C1=N/OC(=O)c1cccc([N+](=O)[O-])c1,0,?,0,0,1µM
Cc1ccccc1C[C@H](C(=O)O)N1C(=O)c2ccc(C(=O)O)cc2C1=O,-,0,0,0,0
SMILES,ELG1 DNA repair,VP16 counter,TSHR antagonist,B2AR arrestin,RORg inh
CCOc1cc(NC(=S)NCC2CCCO2)c(OCC)cc1NC(=O)c1cccc(F)c1 (centres undefined),?,4.47µM,0,0,3.55µM
CCn1c(C)nc2cc(C(=O)NNC(=S)Nc3ccc(Cl)cc3Cl)ccc21,0,?,0,0,0
NC(=O)/C=C/C(=O)Nc1ccc(Cl)cc1,?,?,0,0,3.16µM
C=CCN(CC=C)S(=O)(=O)c1ccc(NC(=S)NC(=O)/C=C/c2cccc3ccccc23)cc1,0,?,0,0,2.2µM
O=C1C2C3c4ccccc4C(c4ccccc43)[C@@H]2C(=O)N1c1ccccn1 (some centres undefined),0,0,0,0,0
O=C1COc2ccc(C(=O)COC(=O)/C=C/c3ccc(Br)o3)cc2N1,?,-,0,0,-
COc1ccc2nc(NC(=O)C(NS(=O)(=O)c3cccc4nsnc34)C(C)C)sc2c1 (centres undefined),0,11.2µM,0,0,?
CN(CC(=O)Nc1ccc(F)c(F)c1F)C(=O)c1ccc(-n2cncn2)cc1,0,-,0,0,-
Oc1ccc(/C=N/n2c(-c3ccccc3)n[nH]c2=S)cc1,0,0,0,0,?
CCOC(=O)CN1NC2(CCC(C)CC2)NC1=S (centres undefined),0,?,0,0,?
Cc1ccc(NC(=S)NC2CC3CCCC(C2)N3Cc2cccs2)cc1 (centres undefined),0,?,0,0,4.5µM
Cc1ccc(N2CN=C(c3ccccc3)NC2=S)cc1,?,0,0,?,?
Cc1ccc(C)c(NC(=O)CC2Oc3ccccc3NC2=O)c1 (centres undefined),0,0,0,0,0
FC(F)(F)c1nnc(-c2ccccc2)nc1Sc1ccc(Cl)cc1,0,?,0,0,6.31µM
CCCn1c(-c2ccc(F)cc2)nc2c(N3CCN(Cc4nc(OC)cc(OC)n4)CC3)nc(C)nc21,-,0,-,-,0
Cn1c(-c2c(N)n(-c3ccccc3)c3nc4ccccc4nc23)nc2ccccc21,?,3.5µM,0,0,1.1µM
Cc1cc(C)nc(-n2nc(C)cc2NC(=O)C(C)C)n1,0,0,0,0,5µM
O=C(COc1ccccc1F)Nc1cc(S(=O)(=O)N2CCOCC2)ccc1N1CCOCC1,?,0,0,0,0
CC(Sc1nc(-c2ccc(F)cc2)cs1)C(=O)N1c2ccccc2CC1C (centres undefined),26µM,0,0,0,?
Fc1ccc(NC(=S)Nc2cccc3ccccc23)cc1,?,?,0,0,?
CC(C)c1ccc2[nH]c(O)c(N=NC(=O)c3cccc(S(=O)(=O)N4CCCCC4)c3)c2c1,10µM,0,0,0,?
CCOc1ccc(C(=O)Nc2cccc(C)n2)cc1,?,?,0,0,8.9µM
CCOC(=O)c1c(C)[nH]c(C(=O)NCC(c2ccco2)N2CCCCC2)c1C (centres undefined),0,-,0,0,-
Clc1ccc(-c2c[n+](Cc3ccc(Br)cc3)c3n2CCCCC3)cc1,?,11µM,0,0,?
